RecA splice inh: blocks M. tuberculosis RecA intein splicing; P9WHJ3; cell-free RecA intein splicing, fluorescence; inhibition, % (test concentration not listed); actives 0.75% (n = 290,000); AID 2221; in the data active means inhibition above about 30%
GDH-TPI counter: counter-screen for M. tuberculosis FBA inhibitors: GDH-TPI coupled enzymes. GDH-TPI coupled enzyme counterscreen, NADH absorbance. inhibition, % at 4.8 µM. actives 1.2% (n = 360,000)
DUSP3 inh: inhibitors of human VHR1 phosphatase (DUSP3); P51452; recombinant VHR phosphatase, pNPP absorbance; inhibition, % at 13.3 µM; actives 0.52% (n = 290,000); in the data active means inhibition above about 50%
Target sequence (P51452 whole entry, looked up): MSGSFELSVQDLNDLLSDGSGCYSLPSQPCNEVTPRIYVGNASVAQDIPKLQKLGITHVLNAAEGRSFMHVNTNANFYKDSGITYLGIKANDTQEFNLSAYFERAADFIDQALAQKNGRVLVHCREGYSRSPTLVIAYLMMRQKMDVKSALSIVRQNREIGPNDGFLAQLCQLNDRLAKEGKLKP
SARS 3CLpro inh: SARS-CoV 3CLpro protease inhibition; P0C6X7; recombinant SARS-CoV 3CLpro, quenched FRET peptide cleavage; inhibition, % at 6 µM; actives 0.14% (n = 290,000); AID 1706; in the data active means inhibition above about 12%
FBA Mtb inh: inhibitors of M. tuberculosis fructose-bisphosphate aldolase | AID 588726 | purified M. tuberculosis FBA, fluorescence read-out | P9WQA3 | actives 2.3% (n = 360,000) | inhibition, % at 1 µM; in the data active means inhibition above about 27%
Target sequence (P9WQA3 whole entry, looked up): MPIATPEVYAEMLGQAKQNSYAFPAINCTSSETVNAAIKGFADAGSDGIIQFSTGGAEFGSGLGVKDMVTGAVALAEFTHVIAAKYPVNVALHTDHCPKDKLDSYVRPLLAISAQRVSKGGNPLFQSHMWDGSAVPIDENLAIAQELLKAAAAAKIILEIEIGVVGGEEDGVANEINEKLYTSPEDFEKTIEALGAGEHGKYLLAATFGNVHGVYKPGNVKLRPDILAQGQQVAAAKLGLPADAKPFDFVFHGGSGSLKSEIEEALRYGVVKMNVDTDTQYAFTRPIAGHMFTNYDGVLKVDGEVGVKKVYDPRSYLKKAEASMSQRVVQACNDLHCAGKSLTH
CCHFV vOTU inh: CCHFV vOTU protease inhibition; inhibition, % at 11.5 µM; actives 0.55% (n = 370,000); AID 651958; Pep-AMC fluorescence
Large screens that a line does not name were inactive. Hits are enriched below; roughly 4.7% of the tested compounds scored in any of these assays. Unless noted, no stated cut-off is given here; in the data, active means inhibition above about 30%; inactive means the rest.

CC1Cc2cccc3ccc(=O)n(c23)C1 (stereo unspecified)	none (no result: RecA splice inh, DUSP3 inh, SARS 3CLpro inh)
CSCCC(C(=O)Nc1c(C)cccc1C)N1CCN(c2ccc(C(F)(F)F)cn2)CC1 (stereo unspecified)	none (no result: RecA splice inh, GDH-TPI counter, DUSP3 inh, SARS 3CLpro inh)
Cc1ccc(N2C(=O)C(Cl)=C(NCCO)C2=O)c(C)c1	RecA splice inh 33
O=C1NC(=O)C2C3C=CC(C12)C1C(=O)NC(=O)C31 (stereo unspecified)	none (no result: RecA splice inh, GDH-TPI counter, DUSP3 inh, SARS 3CLpro inh, FBA Mtb inh)
CC(C)c1ccc(NC(=O)COC(=O)C2CCCCC2)cc1	none (no result: RecA splice inh, DUSP3 inh, SARS 3CLpro inh)
CC(C)(C)c1cc[n+](-c2[nH]c(=O)sc2/C=N/NC([S-])=Nc2ccccc2)cc1	GDH-TPI counter 37
C=CCN=C1NC(c2ccccc2)C(C(=O)OC)=C(C)N1C (stereo unspecified)	none (no result: RecA splice inh, GDH-TPI counter, DUSP3 inh, SARS 3CLpro inh, FBA Mtb inh)
O=C(N/N=C/c1ccc[nH]1)c1cc2ccccc2cc1O	GDH-TPI counter 37
C=CCN1[C@H](CC(C)C)COc2cc(F)ccc2S1(=O)=O	none (no result: RecA splice inh, GDH-TPI counter, DUSP3 inh, SARS 3CLpro inh, FBA Mtb inh)
CCCN(CCC)CCCNC(=O)c1cc2cc3ccc(OC)cc3nc2o1	GDH-TPI counter 31.6, FBA Mtb inh active
COc1ccc(N2CCN(C(=O)Cc3ccc(Cl)cc3)CC2)cc1	none
Cc1ccc(S(=O)(=O)NC(=O)c2ccc(-c3ccc(-c4ccccc4)cc3)o2)c(C)c1	RecA splice inh 36 (no result: GDH-TPI counter, FBA Mtb inh, CCHFV vOTU inh)
CCOc1ccc(-n2c([S-])c(C(=O)Nc3ccc(S(=O)(=O)N4CCOCC4)cc3)[n+]3cc(C(N)=O)ccc23)cc1	GDH-TPI counter 39
COc1ccc(/C=N/Nc2nc(=O)[nH]nc2C)cc1[N+](=O)[O-]	GDH-TPI counter 38 (no result: RecA splice inh)
C#CCNC(=O)C[C@H]1C[C@@]2(C(=O)OC)C(=C[C@H](C(C)(C)C)O[C@@H]2C)N(Cc2ccc3c(c2)OCO3)C1=O	none (no result: RecA splice inh, GDH-TPI counter, DUSP3 inh, SARS 3CLpro inh, FBA Mtb inh)
COCCCn1c(=N)c(C(=O)NCC2CCCO2)cc2c(=O)n3cccc(C)c3nc21 (stereo unspecified)	FBA Mtb inh active
Cc1c(C(=O)N2CCCC2)sc(NC(=O)c2ccco2)c1C#N	GDH-TPI counter 31
Cc1ccc(Cn2c(N/N=C/c3ccncc3)nc3c2c(=O)n(C)c(=O)n3C)cc1	none
CN(C)C(CNc1ccc(S(C)(=O)=O)cc1[N+](=O)[O-])Cc1ccccc1 (stereo unspecified)	DUSP3 inh 56
Cc1cc(OCC(=O)NC(Cc2ccc(Cl)cc2)C(=O)O)c2c3c(c(=O)oc2c1)CCC3 (stereo unspecified)	FBA Mtb inh 72
N#C/C(C(=O)N1CCCCC1)=C1\Nc2ccccc2S1	GDH-TPI counter 54
COc1ccccc1OCc1nc(C#N)c(N2CCCC2)o1	none
O=C(Nc1ccc(F)cc1)c1ccc(C(=O)N2CCCC(O)C2)cc1 (stereo unspecified)	none (no result: DUSP3 inh, SARS 3CLpro inh)
N#Cc1ccccc1NC(=O)COC(=O)c1ccc(F)cc1F	DUSP3 inh 53.3
CN1C(=O)C(=Cc2ccccc2Oc2ccc(Cl)cc2)C(=O)N(C)C1=O	FBA Mtb inh 131
O=C(Cc1ccccc1[N+](=O)[O-])Nc1ccc2c(c1)OCO2	none
CCOC(=O)C1=NN(c2ccccc2)C2C(=O)N(c3ccccc3OC)C(=O)C12 (stereo unspecified)	GDH-TPI counter 38
O=C(N/N=C/C(Br)=C/c1ccccc1)c1ccccc1F	GDH-TPI counter 32
Cc1ccc(NC(=O)COc2cccc(/C=C3\SC(=S)N(CCC(=O)O)C3=O)c2)cc1Cl	RecA splice inh 31
COc1cc2cc(C(=O)NCCc3ccccc3)[nH]c2cc1OC	FBA Mtb inh 160
Cc1c(C(=O)NN2CCCCC2)nn(-c2ccc(Cl)cc2Cl)c1-c1ccc(Cl)cc1	none (no result: RecA splice inh, GDH-TPI counter, DUSP3 inh, SARS 3CLpro inh, FBA Mtb inh)
CC(C)OC(=O)c1c(N)n(CCCN2CCOCC2)c2nc3ccccc3nc12	FBA Mtb inh 147
Cc1ccccc1N(CC(=O)N/N=C/c1ccc(N(C)C)cc1)C(=O)c1ccccc1	GDH-TPI counter 40
COc1ccc([N+](=O)[O-])cc1NC(=O)Cn1ccsc1=N	DUSP3 inh 51
C#CCSc1nnc(-c2sc(-c3ccccc3)nc2C)n1C	FBA Mtb inh 36
O=Cc1ccc(OC(=O)C2CC(=O)N(c3ccc(F)cc3)C2)cc1 (stereo unspecified)	GDH-TPI counter 31.1, DUSP3 inh 51.2
COc1ccc(OCC(O)Cn2c(N3CCCCC3)nc3c2c(=O)[nH]c(=O)n3C)cc1 (stereo unspecified)	none
O=C(O)c1c[nH]c2c([N+](=O)[O-])cccc2c1=O	none (no result: RecA splice inh, DUSP3 inh, SARS 3CLpro inh)
COc1cc(/C=C2\SC(=O)NC2=O)ccc1Oc1cnccn1	GDH-TPI counter 36
COc1ccccc1N(CC(O)CN1CCCCC1)S(=O)(=O)c1ccc(C)cc1 (stereo unspecified)	none
CSc1cccc(NC(=O)c2nnn(CC(=O)Nc3cc(C)cc(C)c3)c2N)c1	none
S=c1[nH]nc(-c2ccc3ccccc3n2)n1-c1cc(Cl)cc(Cl)c1	DUSP3 inh 55
O=C(Nc1ccccc1)c1ccc(-c2ccc(F)cc2)s1	none
COc1ccc(C(=O)NCCS(=O)(=O)NCc2ccc(C)cc2)cc1	none (no result: DUSP3 inh, SARS 3CLpro inh)
CC(CCN1C(Nc2ccccc2)=NC[C@@H]1Cc1ccccc1)c1ccccc1 (stereo partly specified)	none
CC(=O)N1N=C(c2ccc(C)o2)CC1c1ccc(F)cc1 (stereo unspecified)	GDH-TPI counter 71
Cc1ccc(S(=O)(=O)N2[C@@H](c3cccc(Cl)c3)C(C(=O)OC(C)(C)C)=CC[C@H]2c2ccc(C(C)C)cc2)cc1	none (no result: RecA splice inh, GDH-TPI counter, DUSP3 inh, SARS 3CLpro inh)
N#CCSc1ncnc2ccccc12	none
COC(=O)C1=C(C)N(Cc2ccccc2C(F)(F)F)C(=NCc2ccccc2C(F)(F)F)NC1c1ccc(C(F)(F)F)cc1 (stereo unspecified)	none (no result: RecA splice inh, GDH-TPI counter, DUSP3 inh, SARS 3CLpro inh, FBA Mtb inh)
Nc1ccc(C(=O)N/N=C\C=C\c2cccc([N+](=O)[O-])c2)cc1	GDH-TPI counter 43
Nc1ccc2c(c1)oc1ccccc12	FBA Mtb inh 57
Cc1cc(OCC(=O)O)c2c3c(c(=O)oc2c1)CCCC3	FBA Mtb inh 185
COc1cc(/C=N/Nc2nc(=O)[nH]nc2C)cc([N+](=O)[O-])c1O	GDH-TPI counter 38
COc1cc(OC)cc(-c2c(C#Cc3ccsc3)c3cc(-c4cc(F)cc(F)c4)ccc3n2C)c1	none (no result: RecA splice inh, DUSP3 inh, SARS 3CLpro inh)
COc1cccc(OCCn2c(C)c(/C=N/n3cnnc3)c3ccccc32)c1	GDH-TPI counter 34
COc1ccc(-c2nc(CC(=O)O)cs2)cc1OC	none (no result: GDH-TPI counter, FBA Mtb inh)
Cc1ccc2nc(-c3ccc(NC(=O)COCC(=O)O)cc3)sc2c1	FBA Mtb inh 136.4
CCc1cc(=O)oc2c(C)c(OC(C)C(=O)NCC3CCC(C(=O)O)CC3)ccc12 (stereo unspecified)	none
c1coc(C2=NC(c3ccco3)C(c3ccco3)N2)c1 (stereo unspecified)	FBA Mtb inh 49.5 (no result: RecA splice inh, DUSP3 inh, SARS 3CLpro inh, CCHFV vOTU inh)
COC(=O)[C@]12C[C@H](CC(=O)N3CCCCC3)C(=O)N(Cc3ccc(Cl)cc3Cl)C1=C[C@H](C(C)C)O[C@@H]2C1CC1	none (no result: RecA splice inh, GDH-TPI counter, DUSP3 inh, SARS 3CLpro inh, FBA Mtb inh)
COc1ccccc1C(=O)NC(=O)COC(=O)c1cnc(C)cn1	none (no result: DUSP3 inh, SARS 3CLpro inh)
COc1cc(S(=O)(=O)N2CCOCC2)ccc1NC(=O)COC(=O)CC12CC3CC(CC(C3)C1)C2	none
Cc1oc(-c2ccccc2Cl)nc1CS(=O)CC(=O)NCCCN1CC(C)CC(C)C1 (stereo unspecified)	DUSP3 inh 52.5
CCC(C)Nc1cc(C)c(C#N)c2nc3ccccc3n12 (stereo unspecified)	FBA Mtb inh active (no result: DUSP3 inh)
COc1cc2c(cc1OC)-c1cc(OCCN3CCOCC3)nc(=O)n1CC2	GDH-TPI counter 32, FBA Mtb inh active
Cc1ccc(OCC(=O)N/N=C\c2c(C)[nH]n(-c3ccccc3)c2=O)c([N+](=O)[O-])c1	DUSP3 inh 56 (no result: RecA splice inh)
